# Experimental data published in article PMC4336329 (PLoS ONE, 2015).
# Among all 310,000 compounds or so, about 14,000 (4.5%) showed an effect of 50% or more. The effect is printed as a negative number. Shown is part of a subset that was picked to be rich in strong results.
# Molecular target: human ether-à-go-go-related gene (hERG) potassium channel (human, UniProt Q12809)
# Experiment: primary screen, population patch clamp on CHO cells stably expressing hERG; higher = less effect of the substance
# 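Also: peak tail current of the secondary pulse compared with the same well before compound.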
# Sequence of human ether-à-go-go-related gene (hERG) potassium channel (Q12809 whole entry, looked up): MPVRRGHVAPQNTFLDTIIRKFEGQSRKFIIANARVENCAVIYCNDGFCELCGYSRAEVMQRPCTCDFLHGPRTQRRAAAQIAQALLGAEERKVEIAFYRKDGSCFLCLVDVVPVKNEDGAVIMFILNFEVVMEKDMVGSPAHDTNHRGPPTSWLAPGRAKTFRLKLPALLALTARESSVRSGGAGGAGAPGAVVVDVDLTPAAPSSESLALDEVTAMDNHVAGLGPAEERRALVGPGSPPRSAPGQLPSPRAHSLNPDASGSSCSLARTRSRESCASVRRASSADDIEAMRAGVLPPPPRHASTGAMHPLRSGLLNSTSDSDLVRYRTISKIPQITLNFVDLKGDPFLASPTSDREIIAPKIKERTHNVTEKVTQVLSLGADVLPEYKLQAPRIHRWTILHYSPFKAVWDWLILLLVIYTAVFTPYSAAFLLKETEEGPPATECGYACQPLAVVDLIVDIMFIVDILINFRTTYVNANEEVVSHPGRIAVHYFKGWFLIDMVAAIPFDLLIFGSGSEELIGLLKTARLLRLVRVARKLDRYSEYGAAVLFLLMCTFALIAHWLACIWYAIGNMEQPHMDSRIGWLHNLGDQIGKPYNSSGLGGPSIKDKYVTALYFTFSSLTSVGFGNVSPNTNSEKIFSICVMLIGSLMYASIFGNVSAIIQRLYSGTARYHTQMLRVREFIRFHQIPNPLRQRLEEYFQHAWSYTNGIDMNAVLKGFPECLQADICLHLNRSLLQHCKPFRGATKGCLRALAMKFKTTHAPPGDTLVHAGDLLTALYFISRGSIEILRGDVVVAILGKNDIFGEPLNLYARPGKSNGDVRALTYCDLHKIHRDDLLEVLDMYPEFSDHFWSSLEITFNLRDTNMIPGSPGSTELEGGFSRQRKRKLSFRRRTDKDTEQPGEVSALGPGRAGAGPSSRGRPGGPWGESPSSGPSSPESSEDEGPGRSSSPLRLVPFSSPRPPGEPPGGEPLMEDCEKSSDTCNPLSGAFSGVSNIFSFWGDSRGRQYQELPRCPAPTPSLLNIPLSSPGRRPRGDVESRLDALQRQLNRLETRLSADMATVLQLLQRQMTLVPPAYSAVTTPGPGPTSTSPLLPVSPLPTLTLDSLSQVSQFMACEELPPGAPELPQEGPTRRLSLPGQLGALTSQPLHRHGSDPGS
row,Structure (SMILES),"hERG current change (%, negative = inhibition) at 10uM"
1,CCOC(=O)C1CCN(Cc2nnnn2CCc2ccccc2)CC1,-4.94%
2,COc1ccc(OCc2cc(C(=O)N3CCCCCC3)no2)c(Cl)c1,-11.7%
3,O=C1c2cccc(Cl)c2C(=O)c2c1cccc2N1CCCC1,-9.16%
4,Cc1ccccc1NC(=O)C1CCCN(C(=O)NCc2ccccc2)C1 (stereo not shown),1.82%
5,COc1ccc(CN(CC2CCC(C(=O)O)CC2)C(=S)Nc2cc(C)cc(C)c2)cc1 (stereo not shown),19.6%
6,N#CCO/N=C(\c1ccccc1)c1ccncc1,18.1%
7,CCCCNC(=O)c1ccc(N2CCC3(CC2)OCCO3)c([N+](=O)[O-])c1,-22.2%
8,CN1CCN(C(=O)c2ccc(Oc3ccc([N+](=O)[O-])cc3)cc2)CC1,-50.6%
9,CCOC(=O)c1c(Nc2ccccc2N)cc(C)nc1C,-13.9%
10,CCNc1nc(CC)nc2c1oc1ccccc12.Cl,-11.5%
11,Cn1c(=O)[nH]c(=O)c2c1nc(SCCN1CCCCC1)n2Cc1ccccc1,-78.9%
12,Cc1cccc(C(=O)Nc2ccc(C(=O)/C=C/c3cccs3)cc2)c1,7.48%
13,CCN1CCc2nc3ccccc3c(C(=O)Nc3ccc(NC(C)=O)cc3)c2C1,10.2%
14,O=C(CCNC(=O)c1ccc([N+](=O)[O-])cc1)Nc1ccccc1N1CCCC1,-34.6%
15,O=C(CN1C(=O)NC2(CCCC2)C1=O)N1CCN(S(=O)(=O)c2cccc(F)c2)CC1,22.2%
16,N#C/C(=C\c1c(F)cccc1Cl)S(=O)(=O)c1ccccn1,3.15%
17,Cc1csc(=O)n1CC(=O)OCC(=O)c1ccc(Br)cc1,-14%
18,O=C(c1ccccc1)C(Nc1ccccn1)c1ccccc1 (stereo not shown),1.36%
19,Cc1cc(NC(=O)CCN2CCCCC2)ccc1Br,-72.8%
20,Cc1ccc(S(=O)(=O)N2CCCCC2)cc1NC(=O)CCc1nc2ccccc2c(=O)[nH]1,-24.3%
21,CN(C)C(=O)c1cc(Cl)ccc1Sc1cc(Cl)ccc1Cl,-6.03%
22,COc1ccccc1N1CCN(Cc2ccccc2F)CC1,-17.6%

row,Structure (SMILES),"hERG current change (%, negative = inhibition) at 10uM"
1,NC1=NC(=Nc2ccc(Cl)cc2)c2ccccc21,-3.81%
2,COc1ccc(NC(=O)CN(C)C(=O)c2cc(S(=O)(=O)N(C)C)ccc2N2CCCC2)cc1,-13.8%
3,CCOC(=O)N1CCN(S(=O)(=O)c2ccc(C(=O)Nc3sc4c(c3C#N)CC(C)(C)NC4(C)C)cc2)CC1,14.6%
4,O=C(c1ccc(Cl)c(S(=O)(=O)N2CCCC2)c1)N1CCN(c2ccccn2)CC1,-31.3%
5,O=C(c1cc([N+](=O)[O-])ccc1N1CCN(S(=O)(=O)c2ccc(Cl)c(Cl)c2)CC1)N1CCOCC1,-52.4%
6,CCOC(=O)CSc1nnc(CNc2ccc(Cl)cc2)n1-c1ccccc1,11.2%
7,O=C(O)C1=C[C@@H](c2ccccc2)C[C@@H](OCCCCO)O1,8.4%
8,Cc1ccc(C(CNS(=O)(=O)c2ccc([N+](=O)[O-])cc2)N2CCN(C)CC2)cc1 (stereo not shown),-66.8%
9,Cc1ccc(C2(C)NC(=O)N(CC(=O)N3CCN(S(=O)(=O)c4cccc(F)c4)CC3)C2=O)cc1 (stereo not shown),-65.7%
10,Cc1cc(OC(C)C(=O)NCc2ccncc2)c2c(C)cc(=O)oc2c1 (stereo not shown),-49.2%
11,Cn1c(=O)c2c(ncn2CC(O)CNc2ccc(F)cc2)n(C)c1=O (stereo not shown),1.35%
12,COc1ccc(CCNc2ccc(C(CC(N)=O)NC(=O)Cc3ccc(Br)cc3)cc2[N+](=O)[O-])cc1 (stereo not shown),4.07%
13,Cn1c(SCC(=O)N2CCCC2=O)nc2ccccc21,28.2%
14,Cc1ccc(-c2c[n+](CC(=O)Nc3ccccc3)c3n2CCC3)cc1.[Cl-],-27.8%
15,Cc1oc(-c2cccs2)nc1CN1CCC(c2ccccc2)CC1,-66.5%
16,CCNCc1nc2cc(Cl)ccc2c(=O)[nH]1.Cl,4.64%
17,CCOC(=O)C1(CC2CC2)CCN(Cc2ccc3cccc(F)c3n2)CC1,-48.3%
18,O=C(Cn1ncc2c([nH]c3ccccc32)c1=O)Nc1ccc(CN2CCCCC2)cc1,-65.8%
19,COc1ccc(N2CCN(C(=O)c3cccc(NC(=O)c4ccco4)c3)CC2)cc1,-43.8%
20,O=C(Nc1ccccc1N1CCCC1)c1ccc(Cl)c(S(=O)(=O)N2CCOCC2)c1,-41.4%
21,CON(C)c1nc(Oc2ccc(=O)[nH]n2)nc(N(C)C)n1,-9.3%
